Reference: PubChem BioAssay (Tox21)
Records with an inconclusive call do not appear. Activity calls are given as the source filed them. Calls come from the whole dose curve; as a rule, active = well fitted curve in the direction sought with a large enough effect in the repeat runs; inconclusive = weak or mixed curves; inactive = no such curve, though single readings can be large; an effect the other way counts as inactive or inconclusive.

Experiments:
[1] = qHTS RealTime-Glo MT Cell Viability Assay in HEK293 cells - 16 hour (AID 1224872); note: top concentration of the series differs between compounds; nearly all actives have a fitted effect of over 50% in size
Summary of the method: (§1)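 Reads taken at 0, 8, 16, 24, 32 and 40 h from the same wells. HEK293 cells (600/well) carried RealTime-Glo reagents from seeding, with compound added after a 5 h settle at 37 C.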

[2] = qHTS RealTime-Glo MT Cell Viability Assay in HepG2 cells - 8 hour (AID 1224873); note: nearly all actives have a fitted effect of over 55% in size
Summary of the method: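 HepG2 cells (600/well) mixed with RealTime-Glo MT reagent, settled 5 h at 37 C/5% CO2 before compound addition. Nonlytic NanoLuc luminescence from viable-cell prosubstrate reduction read repeatedly during 40 h treatment at 37 C.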

[3] = qHTS RealTime-Glo MT Cell Viability Assay in HEK293 cells - 40 hour (AID 1224874); conditions: RealTime-Glo luminescence; max response: stronger effect = lower value; note: nearly all actives have a fitted effect of over 50% in size
Summary of the method: (§2)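 Cells were seeded together with NanoLuc luciferase and a prosubstrate that viable cells reduce to a luciferase substrate. After a 5 h incubation at 37 C/5% CO2, compounds were added and luminescence was measured repeatedly during 40 h of treatment.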

[4] = A CellTox Green Cytotoxicity Assay to monitor cytotoxicity in HEK293 cells - 24 hour (AID 1224875); note: series mostly up to about 77 µM; nearly all actives have a fitted effect of over 45% in size
Summary of the method: (§3)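 Nonlytic real-time cytotoxicity: HEK293 + CellTox Green reagent plated, 5 h preincubation, pintool compound addition (23 nL in DMSO), 37 C for 40 h, fluorescence measured at successive time points.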

[5] = A CellTox Green Cytotoxicity Assay to monitor cytotoxicity in HepG2 cells - 16 hour (AID 1224876); note: nearly all actives have a fitted effect of over 45% in size
Summary of the method: (§4)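 Read-out is fluorescence of a cyanine dye excluded from live cells that stains DNA of dead HepG2 cells, with signal proportional to cytotoxicity. Plates were read at 0, 8, 16, 24, 32 and 40 h after compound addition.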

[6] = qHTS RealTime-Glo MT Cell Viability Assay in HepG2 cells - 32 hour (AID 1224877); note: nearly all actives have a fitted effect of over 55% in size
Summary of the method: (§5)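 HepG2 suspension premixed with RealTime-Glo reagents is plated at 600 cells per well and left 5 h at 37 C/5% CO2. Compounds in DMSO then go in, and bioluminescence reflecting viable cell number is recorded over 40 h.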

[7] = A CellTox Green Cytotoxicity Assay to monitor cytotoxicity in HepG2 cells - 24 hour (AID 1224878); note: nearly all actives have a fitted effect of over 45% in size
Summary of the method: as §4

[8] = A CellTox Green Cytotoxicity Assay to monitor cytotoxicity in HepG2 cells - 40 hour (AID 1224879); note: nearly all actives have a fitted effect of over 40% in size
Summary of the method: as §4

[9] = qHTS RealTime-Glo MT Cell Viability Assay in HEK293 cells - 0 hour (AID 1224880); note: top concentration of the series differs between compounds; nearly all actives have a fitted effect of over 45% in size
Summary of the method: as §2

[10] = A CellTox Green Cytotoxicity Assay to monitor cytotoxicity in HEK293 cells - 32 hour (AID 1224881); note: nearly all actives have a fitted effect of over 40% in size
Summary of the method: as §3

[11] = A CellTox Green Cytotoxicity Assay to monitor cytotoxicity in HepG2 cells - 0 hour (AID 1224882); note: nearly all actives have a fitted effect of over 35% in size
Summary of the method: as §4

[12] = A CellTox Green Cytotoxicity Assay to monitor cytotoxicity in HepG2 cells - 32 hour (AID 1224883); note: nearly all actives have a fitted effect of over 50% in size
Summary of the method: as §4

[13] = qHTS RealTime-Glo MT Cell Viability Assay in HepG2 cells - 16 hour (AID 1224885); note: nearly all actives have a fitted effect of over 50% in size
Summary of the method: as §5

[14] = qHTS RealTime-Glo MT Cell Viability Assay in HEK293 cells - 24 hour (AID 1224886)
Summary of the method: as §1

[15] = qHTS RealTime-Glo MT Cell Viability Assay in HEK293 cells - 8 hour (AID 1224887)
Summary of the method: as §2

[16] = A CellTox Green Cytotoxicity Assay to monitor cytotoxicity in HEK293 cells - 16 hour (AID 1224888); note: nearly all actives have a fitted effect of over 35% in size
Summary of the method: as §3

[17] = A CellTox Green Cytotoxicity Assay to monitor cytotoxicity in HepG2 cells - 8 hour (AID 1224890); note: nearly all actives have a fitted effect of over 45% in size
Summary of the method: as §4

[18] = qHTS assay to identify small molecule antagonists of the estrogen receptor alpha (ER-alpha) signaling pathway using the BG1 cell line in the presence of 0.1 nM 17-beta-estradiol - cell viability counter screen (AID 1259241); note: nearly all actives have a fitted effect of over 40% in size
Summary of the method: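 VM7Luc4E2 cells (endogenous full-length ER-alpha, 4xERE-luciferase), cultured 5 days in charcoal-stripped serum, exposed to compounds with 0.1 nM 17beta-estradiol (final) for 22 hr at 37C. Viability read in same wells as live-cell protease fluorescence after 30 min.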

[19] = A CellTox Green Cytotoxicity Assay to monitor cytotoxicity in HEK293 cells - 8 hour (AID 1224884); note: nearly all actives have a fitted effect of over 35% in size
Summary of the method: as §3

[20] = qHTS RealTime-Glo MT Cell Viability Assay in HepG2 cells - 0 hour (AID 1224889); note: nearly all actives have a fitted effect of over 50% in size
Summary of the method: as §5
% is set by controls: 0 for no effect and ±100 for the full control effect.

CCCCOCCOC(=O)COc1cc(Cl)c(Cl)cc1Cl
inactive: Potency [1] | outcome [2] | max response [3] 4.7% | outcome [4] | outcome [5] | Potency [6] | outcome [7] | Potency [8] | Potency [9] | outcome [10] | Potency [11] | Potency [12] | outcome [13] | Potency [14] | Potency [15] | outcome [16] | outcome [17] | outcome [18]

CC(C)(C)C(=O)c1ccccc1
inactive: Potency [1] | outcome [2] | max response [3] 0.84% | outcome [4] | outcome [5] | Potency [6] | outcome [7] | Potency [8] | Potency [9] | outcome [10] | Potency [11] | outcome [19] | outcome [13] | Potency [14] | Potency [15] | outcome [16] | Potency [20] | outcome [17] | outcome [18]

CCOC(=O)COc1cc(-n2ncc(C(F)(F)F)c(C)c2=O)c(F)cc1Cl
inactive: Potency [1] | outcome [2] | max response [3] -4.34% | outcome [4] | outcome [5] | Potency [6] | outcome [7] | Potency [8] | Potency [9] | Potency [11] | Potency [12] | outcome [19] | outcome [13] | Potency [14] | Potency [15] | outcome [16] | Potency [20] | outcome [17] | outcome [18]

CCOc1ccc2nc(S(N)(=O)=O)sc2c1
inactive: Potency [1] | outcome [2] | max response [3] 6.72% | outcome [4] | outcome [5] | Potency [6] | outcome [7] | Potency [8] | Potency [9] | outcome [10] | Potency [11] | outcome [19] | outcome [13] | Potency [14] | Potency [15] | outcome [16] | Potency [20] | outcome [17] | outcome [18]

CC(=O)c1cnccn1
inactive: Potency [1] | outcome [2] | max response [3] 3.82% | outcome [4] | outcome [5] | Potency [6] | outcome [7] | Potency [8] | Potency [9] | outcome [10] | Potency [11] | outcome [19] | outcome [13] | Potency [14] | Potency [15] | Potency [20]

CC(=O)N[C@H]1[C@H]([C@H](O)[C@H](O)CO)OC(C(=O)O)=C[C@@H]1N=C(N)N
inactive: Potency [1] | outcome [2] | max response [3] 2.18% | outcome [4] | outcome [5] | Potency [6] | outcome [7] | Potency [8] | Potency [9] | outcome [10] | Potency [11] | outcome [19] | outcome [13] | Potency [14] | Potency [15] | outcome [16] | Potency [20] | outcome [17] | outcome [18]

CC(C)[C@H]1CC[C@@H](C)CC1=O
inactive: Potency [1] | outcome [2] | max response [3] -1.73% | outcome [4] | outcome [5] | Potency [6] | outcome [7] | Potency [8] | Potency [9] | outcome [10] | Potency [11] | outcome [19] | outcome [13] | Potency [14] | Potency [15] | outcome [16] | Potency [20] | outcome [17] | outcome [18]

COc1cc(-c2ccc(=O)[nH]n2)ccc1OC(F)F
inactive: Potency [1] | outcome [2] | max response [3] -5.19% | outcome [4] | outcome [5] | Potency [6] | outcome [7] | Potency [8] | Potency [9] | Potency [11] | Potency [12] | outcome [13] | Potency [14] | Potency [15] | outcome [16] | Potency [20] | outcome [17] | outcome [18]

CCN[C@@H]1C[C@H](N)[C@@H](OC2OC(CN)=CCC2N)[C@H](O)[C@H]1O[C@H]1OC[C@](C)(O)[C@H](NC)[C@H]1O (stereo not given in full)
inactive: activity change, negative = cytotoxicity [1] 1.34% [at 0.29 µM] | viability change, negative = cytotoxic [2] 0.243% [at 0.29 µM] | max response [3] 5.87% | activity change [4] 6.99% [at 0.29 µM] | cytotoxicity increase [5] -0.147% [at 0.29 µM] | activity change, negative = cytotoxic [6] 1.75% [at 0.29 µM] | cytotoxicity [7] -2.12% [at 0.29 µM] | cytotoxicity increase [8] -8.46% [at 0.29 µM] | activity change, negative = cytotoxicity [9] 1.44% [at 0.29 µM] | cytotoxicity [11] 3.46% [at 0.29 µM] | cytotoxicity increase [12] -3.76% [at 0.29 µM] | cytotoxicity increase [19] -0.876% [at 0.29 µM] | activity change, negative = cytotoxic [13] 0.169% [at 0.29 µM] | activity change, negative = cytotoxicity [14] 3.34% [at 0.29 µM] | activity change, negative = cytotoxicity [15] 0.47% [at 0.29 µM] | activity change [16] 1.26% [at 0.29 µM] | activity change, negative = cytotoxicity [20] 0.414% [at 0.29 µM] | cytotoxicity increase [17] 3.81% [at 0.29 µM] | activity change, negative = cytotoxicity [18] 0.862% [at 0.349 µM]

NS(=O)(=O)Cc1noc2ccccc12
inactive: Potency [1] | outcome [2] | max response [3] 1.21% | outcome [4] | outcome [5] | Potency [6] | outcome [7] | Potency [8] | Potency [9] | outcome [10] | Potency [11] | outcome [19] | outcome [13] | Potency [14] | Potency [15] | outcome [16] | Potency [20] | outcome [17] | outcome [18]

CC(C)(C)c1ccc(-c2ccc(C(C)(C)C)cc2)cc1
inactive: Potency [1] | outcome [2] | max response [3] -2.15% | outcome [4] | outcome [5] | Potency [6] | outcome [7] | Potency [8] | Potency [9] | outcome [10] | Potency [11] | Potency [12] | outcome [13] | Potency [15] | outcome [16] | Potency [20] | outcome [17]

O=[N+]([O-])c1ccc(/C=N\O)o1
inactive: Potency [1] | outcome [2] | max response [3] 4.52% | outcome [4] | outcome [5] | Potency [6] | outcome [7] | Potency [8] | Potency [9] | outcome [10] | Potency [11] | Potency [12] | outcome [13] | Potency [15] | outcome [16] | Potency [20] | outcome [17]

CN(C)CCCN(C)CCCN(C)C
inactive: Potency [1] | outcome [2] | max response [3] -6.89% | outcome [4] | outcome [5] | Potency [6] | outcome [7] | Potency [8] | Potency [9] | Potency [11] | Potency [12] | outcome [19] | outcome [13] | Potency [14] | Potency [15] | outcome [16] | Potency [20] | outcome [17]

CCCCCCC#CC(=O)OC
inactive: Potency [1] | outcome [2] | max response [3] 11.4% | outcome [4] | outcome [5] | Potency [6] | outcome [7] | Potency [8] | Potency [9] | Potency [11] | Potency [12] | outcome [13] | Potency [14] | Potency [15] | outcome [16] | Potency [20] | outcome [17] | outcome [18]
